# Shown are actives, neighbours in structure and some others; about 1.9% of the full set was active somewhere.
# PINK1 expr mod – changes PINK1 expression; PINK1 immunofluorescence, high-content cytometry, 24 h; Potency, µM (doses to about 76.6 µM), most hits filed as activators; 410,000 compounds, 0.2% hits; AID 624263; active = well fitted activation curve with a large enough effect; inconclusive = small, poorly fitted or top-dose-only effect; cell line not stated here; also: nearly all actives have a fitted effect of over 65% in size
#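 Stable cell line, 250 cells/well, 12 h attachment; compounds pinned at 5 concentrations, 24 h; CCCP control. Fixed with nuclear dye, primary antibodies 12 h at 10 degrees C, secondary plus cell stain; laser-scanning cytometer read.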
# ClpP mod – qHTS Assay for Activators of ClpP; AID 651965, 2013; purified B. subtilis ClpP, FRET peptide cleavage, 20 min; 340,000 compounds, 1.9% hits; ATP-dependent Clp protease proteolytic subunit (Bacillus subtilis (strain 168)), P80244; Potency, µM (highest dose often 57.5 µM); active = well fitted falling curve with a large enough effect; inconclusive = small, poorly fitted or top-dose-only effect; inactive = no such curve, though single readings can be large or run the other way; also: the source files actives as falling curves though it sought activators and does not explain the sign; nearly all actives have a fitted effect of over 65% in size
#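 ClpP 10 microg/mL final, pH 8 Tris/KCl buffer with BSA, glycerol, Tween-20; compound pinned in; FRET-FV substrate; RT 20 min; Ex320/Em430; ΔFRET vs ADEP 5.8 microM, DMSO, no enzyme.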
# Menin MLL FP TR – menin-MLL binding inhibition, Texas Red mutant peptide | Menin + Texas Red MLL mutant peptide, fluorescence polarization | O00255 | AID 1768 | 270,000 compounds, 0.23% hits | Potency, µM (top dose mostly 61.6 µM), most hits filed as inhibitors; active = well fitted inhibition curve with a large enough effect in the polarisation, with a control signal flat, not every such curve was filed as active; inconclusive = small, poorly fitted or top-dose-only effect, or effect the other way, or a change in a side signal; inactive = no such curve, though single readings can be large or run the other way; the % refers to the polarisation
# Target sequence (O00255 whole entry, looked up): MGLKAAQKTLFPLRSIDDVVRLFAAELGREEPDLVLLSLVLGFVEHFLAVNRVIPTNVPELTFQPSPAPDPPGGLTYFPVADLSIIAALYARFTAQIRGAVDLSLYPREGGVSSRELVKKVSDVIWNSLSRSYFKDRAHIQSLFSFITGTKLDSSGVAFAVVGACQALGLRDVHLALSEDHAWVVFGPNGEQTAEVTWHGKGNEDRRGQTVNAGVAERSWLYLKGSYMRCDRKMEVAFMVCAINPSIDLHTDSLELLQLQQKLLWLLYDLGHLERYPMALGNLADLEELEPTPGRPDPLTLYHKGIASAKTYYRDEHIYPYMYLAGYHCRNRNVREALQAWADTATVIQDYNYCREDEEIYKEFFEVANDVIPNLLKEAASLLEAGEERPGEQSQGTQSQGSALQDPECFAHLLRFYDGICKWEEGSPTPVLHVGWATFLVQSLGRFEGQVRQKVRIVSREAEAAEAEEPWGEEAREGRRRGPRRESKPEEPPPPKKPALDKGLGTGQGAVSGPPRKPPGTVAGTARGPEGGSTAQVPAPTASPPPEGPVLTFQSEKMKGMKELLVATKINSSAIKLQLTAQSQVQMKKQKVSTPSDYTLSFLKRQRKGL
# Epigenetic reg – regulators of epigenetic silencing causing reporter derepression in mouse cells; murine LDR cells, GFP reporter derepression, 30 h; Potency, µM (highest dose often 53.9 µM), hits mostly activators; 280,000 compounds, 0.2% hits; active = well fitted activation curve with a large enough effect; inconclusive = small, poorly fitted or top-dose-only effect; also: nearly all actives have a fitted effect of over 60% in size
#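 Derepression of a silenced CMV-GFP reporter in murine LDR cells is scored by enumerating GFP-positive cells with a laser-scanning microplate cytometer after 30 hours of treatment at 37 C.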
# CXXC DNA block – MLL CXXC-DNA interaction inhibition; Q03164; MLL-CXXC / FITC-HOXA9 DNA fluorescence polarization; Potency, µM (series often up to 115 µM), hits mostly inhibitors; 290,000 compounds, 0.037% hits; active = well fitted inhibition curve with a large enough effect in the polarisation, with a control signal flat, not every such curve was filed as active; inconclusive = small, poorly fitted or top-dose-only effect, or effect the other way, or a change in a side signal; inactive = no such curve, though single readings can be large or run the other way; the % refers to the polarisation
#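 Purified MLL-CXXC (added from a 7 uM solution) was preincubated 5 min at ambient with pinned compounds in 50 mM Tris-HCl pH 7.5, 50 mM NaCl, 1 mM DTT, 0.05% BSA. Fluorescein-labeled HOX-A9 DNA (50 nM solution) followed, 30 min, then polarization read.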
# Menin MLL FP FL – displaces fluorescein MLL peptide from human menin; Fluorescence polarization, fluorescein-MLL peptide displacement from menin; FP activity change, % at 61.4 µM; 290,000 tested, under 10 active; active = well fitted curve in the direction sought with a large enough effect in the polarisation, not every such curve was filed as active; inconclusive = small, poorly fitted or top-dose-only effect, or effect the other way, or a change in a side signal; inactive = no such curve, though single readings can be large or run the other way; the % refers to the polarisation
# A number is an active result; i = inactive; ? = inconclusive; nt = no result given; [ ] = another dose, or the depositor's remark.
SMILES,PINK1 expr mod,ClpP mod,Menin MLL FP TR,Epigenetic reg,CXXC DNA block,Menin MLL FP FL
Cc1ccc(NC(=O)CSc2nc(=O)n(CCCN3CCOCC3)c3c2CCCC3)cc1F,i,31.6µM,nt,nt,nt,nt
Cc1ccc(C)c(NC(=O)CSc2nnc(-c3n[nH]c4ccccc34)o2)c1,i,i,i,i,i,i
CCOC(=O)C1CCN(C(=O)Nc2ccc3snnc3c2)CC1,i,i,i,i,i,i
CCOc1ccc2[nH]c3c(NCCO)ncnc3c2c1,i,i,i,nt,i,i
Cc1nc2c(C(=O)NCc3cccs3)cnn2c(C)c1Cc1ccccc1,nt,nt,?,i,i,i
O=C(NCC1CCC2(CCN(Cc3cccc4ncccc34)CC2)O1)c1ccccc1 (stereo unspecified),i,nt,nt,nt,nt,nt
COc1ccccc1C(=O)N[C@@H]1c2ccccc2C2(CCN(Cc3ccc4c(c3)OCO4)CC2)[C@H]1O,i,nt,nt,nt,nt,nt
O=C(CCCN1C(=O)C(=Cc2ccc3c(c2)OCO3)SC1=S)Nc1ccc(C(=O)O)c(O)c1,i,i,nt,nt,nt,nt
O=C(CCC(=O)c1ccc(Cl)cc1)OCC(=O)c1ccccc1,i,32µM,i,i,i,i
CCc1ccc(CNC(=O)c2nn(-c3ccc(C)c(C)c3)nc2CO)cc1,i,3.55µM,nt,i,nt,nt
CNc1ccccc1C(=O)OCC(=O)N(CCOC)c1c(N)n(CC(C)C)c(=O)[nH]c1=O,i,22.4µM,nt,nt,nt,nt
COc1ccc(CN2CCC3(CCC(CNC(=O)c4ccnn4C)O3)CC2)c(C)c1C (stereo unspecified),i,nt,nt,nt,nt,nt
COc1ccc(C)cc1NC(=O)CCC(=O)Nc1ccc2nc(N3CCN(C)CC3)cc(C)c2c1,i,28µM,i,i,i,i
Cn1c(C(=O)NCCCN2CCN(c3ccccc3F)CC2)cc2c(=O)[nH]c3ccccc3c21,i,32µM,i,i,i,i
COC(=O)c1scc(S(=O)(=O)C(C)C)c1N/N=C(\C#N)C(=O)c1ccc(Cl)cc1,40µM,i,nt,i,i,i
CC(C)CCc1c(O)nc(SCC(C)C)[nH]c1=O,i,32µM,i,i,i,i
O=c1[nH]c2ccccc2nc1-c1cccs1,i,14.1µM,i,i,i,i
COc1ccccc1-c1ccnc(-n2ncc(C(=O)N[C@H]3CCCCNC3=O)c2C2CC2)n1,i,nt,nt,nt,nt,nt
CCSc1nnc(NC(=O)[C@@H](NC(=O)c2cccc(C)c2)C(C)C)s1,i,i,i,i,i,i
Cc1cccc(OCCSc2nc3ccc(NC(=O)c4cccs4)cc3s2)c1,i,20µM,nt,i,nt,nt
Cc1cnc(-n2ncc(C(=O)N(C)C3CCOC3)c2-c2cccs2)nc1-c1ccc(F)cc1 (stereo unspecified),i,nt,nt,nt,nt,nt
O=c1c2sc(-c3ccccc3)cc2nc2n1CCC2,i,22.4µM,i,i,i,i
COCCOc1cc(NC(=O)c2sccc2Oc2ccc([N+](=O)[O-])cc2F)c(Cl)cc1Cl,i,14µM,i,i,i,i
CCOc1ccc(OCC)c(NC(=O)c2cnn(-c3ccc(F)cc3)c2-n2cccc2)c1,i,?,nt,i,nt,nt
Cc1ccc(NC(NC(=O)c2cccs2)C(Cl)(Cl)Cl)cc1 (stereo unspecified),i,i,?,i,i,i
SMILES,PINK1 expr mod,ClpP mod,Menin MLL FP TR,Epigenetic reg,CXXC DNA block,Menin MLL FP FL
Nc1c(S(=O)(=O)c2cccs2)c2nc3ccccc3nc2n1CCc1ccccc1,nt,nt,i,i,i,i
O=C(NN1CCOCC1)c1cc(-c2cccs2)nc2ccccc12,i,10µM,i,i,i,i
COc1cc(=O)n2c(c1C(=O)NC(C)c1ccco1)CCN(CC=C(C)C)CC2 (stereo unspecified),i,nt,nt,nt,nt,nt
O=c1c2c(nc3c(-c4ccccc4)c[nH]n13)CCC2,i,25µM,i,i,i,i
O=C1CCCC/C1=C\Nc1ccccc1C(=O)O,i,32µM,i,i,i,i
Cc1cc(C)cc(NC(=O)C2CC23CCN(Cc2ccc4ncccc4c2)CC3)c1 (stereo unspecified),i,nt,nt,nt,nt,nt
N#Cc1c(N)oc(-c2ccco2)c1-c1ccco1,i,25µM,i,i,i,?
COc1ccc2[nH]c(=O)c(C(c3nnnn3C3CCCC3)N3CCN(Cc4ccc5c(c4)OCO5)CC3)cc2c1 (stereo unspecified),i,28.2µM,i,i,i,i
O=C(CN1Cc2ccccc2OC(c2ccsc2)C1)NCc1ccc2c(c1)OCO2 (stereo unspecified),i,nt,nt,nt,nt,nt
O=C(CSCc1ccc(Cl)cc1)Nc1cc([N+](=O)[O-])ccc1O,14µM,nt,?,i,i,i
COc1cc2c(C#N)c(N3CCN(c4ccccc4OC)CC3)nc(N)c2c(N)n1,i,32µM,?,i,i,i
CCSc1nnc(NC(=O)NC(C)(C(F)(F)F)C(F)(F)F)s1,20µM,i,i,i,i,i
CC(=O)c1ccc(NC(=O)Cn2c(=O)cc(C)c3c(C)nn(-c4cccc(F)c4)c32)cc1,i,i,nt,i,nt,nt
O=c1cc(-c2ccc(F)cc2)nc(SCc2nc(-c3cccc(C(F)(F)F)c3)no2)[nH]1,i,i,nt,i,nt,nt
COc1ccc2oc(C(=O)OCC(=O)N(CCC#N)c3ccccc3)c(C)c2c1,i,32µM,nt,nt,i,nt
CCOC(=O)CCSc1nc(C)c2cc(OC)ccc2n1,i,25.1µM,i,i,i,i
CC(C)c1ccc(-n2c(-c3ccccc3)c[n+]3c2CCc2ccccc2-3)cc1,?,nt,?,i,i,i
Cc1ccc(NC(=O)CCC(=O)c2ccc(F)cc2)cc1Cl,i,25µM,i,i,i,i
Cc1ccc(NC(=O)c2c(C)nc3sc(C(=O)Nc4ccc(F)cc4)c(N)c3c2-c2ccc(C)o2)c(C)c1,i,i,nt,22.4µM,nt,nt
CNc1ccccc1C(=O)OCC(=O)Nc1ccc2c(c1)OCO2,i,28.2µM,nt,nt,nt,nt
COc1cccc(C(=O)NC2CC(C)(C)Cc3c2cnn3-c2cccc(F)c2)c1OC (stereo unspecified),i,14.1µM,i,nt,i,i
CNC(=O)[C@@H]1C[C@@H](NCc2cccc(Oc3ccccc3)c2)CN1C(C)C,i,nt,nt,nt,nt,nt
COc1ccc(CN2CCOc3ccc(CN4CCC(Oc5cccnc5)CC4)cc3C2)cc1C,i,nt,nt,nt,nt,nt
c1ccc2c(c1)ccc1[nH]c3c(c12)CCCC3,i,18µM,nt,nt,nt,nt
CCN(CC)C(=O)Nc1ccc(OC[C@H](O)CNC(C)(C)C)c(C(C)=O)c1,nt,nt,i,nt,i,i

# Screens: PubChem BioAssay, National Center for Advancing Translational Sciences (NCATS)
